± gives the standard deviation.

This experiment relates to EfPiwi piRISC loaded with L1MC piRNA (26 nt). As to the kind of experiment: pre-steady-state target cleavage rate (min^-1); auxiliary factor: none (no Gtsf1); guide: L1MC piRNA 5'p-UAACUAAAUACUAUGCAAGCUGUAGG; MIWI and MILI are mouse PIWI proteins and EfPiwi is from a freshwater sponge; tags in brackets are library labels; higher = faster piRNA-guided slicing of the target. As for the experimental part: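 Cleave-'n-Seq: a library of target RNAs (target site in constant flanks) at […] was incubated with 1 nM active freshwater sponge Ephydatia fluviatilis Piwi piRISC (synthetic 5'-monophosphorylated piRNA guide) with or without 500 nM EmGtsf1 at 33 °C for 1 min to 16 h. Uncleaved targets were sequenced and the pooled three trials fitted to a burst-and-steady-state model to give the pre-steady-state cleavage rate (min^-1). Sequence is the target site only. Fits with R² ≤ 0 are excluded.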
UCCUGGAUGUCCAUGCAUAGUAUUAAGUUA: the “pre-steady-state target cleavage rate” value was under 0.0001.
Regarding UCCUGGAUCAGCUUGCAUAGUAUAUAGUUA, the “pre-steady-state target cleavage rate” value came out at 0.0117 ± 0.0058.
Under UCCUGGAUGUCGAAGCAUAGUUUUUAGAUA stands under 0.0001; under UCCUGGGACAGCUUGCAUAGUAUUUAGUUA, 0.00525 ± 0.0051; under UCCUGGAUGAGCUUGCAUAGAUUUUAGUAA, under 0.0001.
To UCCUGGAUGUCGAACCAUUGUAUUUAGUUA belongs under 0.0001; to UCCUGGAUCAGGUUGCAUAGUAUUUUCAAA, under 0.0001.
Turning to UCCUCCUACACCUUCCAUAGUAUUUAGUUA, the “pre-steady-state target cleavage rate” value was under 0.0001.
To UCCUGGAUGUCGAACGUAUCUAUCUUAGUUA belongs under 0.0001; to UCCUGGAUGUCCUUGCAUAGUUUUUACUUA, under 0.0001; to UCCUGGAUGUCGAUCCAUAGUAAUUAGUUA, under 0.0001.
Under UCCUGGAACACCUUGCAUAGUAUUUUCAAA stands under 0.0001.
Under UCCUGGAUGUCGAACCAUAGUAGUUUAGUUA stands under 0.0001; under UCCUGGAUGUCGAAGCAUAGUAUUUUGAUA, under 0.0001; under UCCUGGAUGUCGAAGCAUAGUUUUUAGUUA, under 0.0001.
UCCUGCUACAGCUUGCAUAGUAUUAUGAAA: the “pre-steady-state target cleavage rate” value is under 0.0001.
In the case of UCCUGGAUCAGCUUGCAUAGUACUUUAGUUA, the “pre-steady-state target cleavage rate” value is 0.00468 ± 0.0038.
To UCCUGGAUGUCCUUGCAUAAGUAUUUAGUUA belongs under 0.0001.
Under UCCUGGAUGUCGAACCAUAGUUUUAGUUA stands under 0.0001; under UCCUGGAACAGCUUGCAUCGUAUUUAGUUA, 0.00791 ± 0.0048.
For the sequence “UCCUGGAUGUCGAACGAUAGUAUUUAGAAA [g4:g14:cont:t1A]”, the “pre-steady-state target cleavage rate” value is under 0.0001.
Under UCCUGGAACAGCUUGCAUAGUAUUAACAAA stands under 0.0001; under UCCUGGAUGUCGAACCAUAGUAUUUCAGUUA, under 0.0001.
Regarding UCCUGGAUGUCGAUGCAUUGAAUUUAGUUA, the “pre-steady-state target cleavage rate” value was under 0.0001.
To UCCUGGAUGUCGAUGCAUAGAAUUUAGUAA belongs under 0.0001; to UCCUGGAUGUCGAUGCAUACUUUUUAGUUA, under 0.0001; to “UCCUGGAUGUCGUUGCAUAGUAUUUUCAAA [g6:g18:cont:t1A]”, under 0.0001.
In the case of UCCUGGAACAGCUUCCAUAGUAUUUACUUA, the “pre-steady-state target cleavage rate” value was under 0.0001.
For the sequence UCCUGGAUGUCGAAGAAUAGUAUUUAGUUA, the “pre-steady-state target cleavage rate” value was under 0.0001.
To UCCUGGAAGUGCUUGCAUAGUAUUUAGAAA belongs under 0.0001; to UCCUGGAUCAGCUUGCAUAGUAUUAUAGUUA, 0.00759 ± 0.0041; to UCCUGGAUGUCGAAGCAUAGUAUAUUAGUUA, under 0.0001.
To UCCUCCUACAGGAUGCAUAGUAUUUUCAAA belongs under 0.0001; to UCCUGGAACAGCUUGUAUAGUAUUUAGUUA, 0.00519 ± 0.0044.
In the case of UCCUGGAUGUCGAACGUAUGAUUUAGUUA, the “pre-steady-state target cleavage rate” value was under 0.0001.
Under UCCUGGAUGUCGUUCCAUAGUAUAUAGUUA stands under 0.0001; under UCCUGGAUGUCGAACGUUAGUUUUUUGUUA, under 0.0001.
Under UCCUGGAUGUCGAAGCAUAGGAUUUAGUUA stands under 0.0001.
Under UCCUGGAUCAGCUUCGUUAGUAUUUUCAAA stands under 0.0001.
Consider UCCUGGAUGAGCUUGCAUAGUACUUAGUUA, for which the “pre-steady-state target cleavage rate” value is 0.00448 ± 0.0039.

(Values after the supplement of paper PMC10338343.)
